Screening data: PubChem, National Center for Advancing Translational Sciences (NCATS)
Only some compounds are listed: those with a hit (about 6.1% of all), similar ones and a draw of the others.
DRD3 antagonist = qHTS of D3 Dopamine Receptor Antagonist: qHTS. D(3) dopamine receptor (Homo sapiens), P35462. D3R cells, DiscoveRx beta-arrestin luminescence, antagonist mode; active compounds read low. max response, negative = inhibition, %. 2.5% of 360,000 active. AID 652054, 2013; in the data active = max response below about -50%; inconclusive = no clear call, values can overlap the other calls; note: % is set by controls: 0 for no effect and ±100 for the full control effect
Target sequence (P35462 whole entry, looked up): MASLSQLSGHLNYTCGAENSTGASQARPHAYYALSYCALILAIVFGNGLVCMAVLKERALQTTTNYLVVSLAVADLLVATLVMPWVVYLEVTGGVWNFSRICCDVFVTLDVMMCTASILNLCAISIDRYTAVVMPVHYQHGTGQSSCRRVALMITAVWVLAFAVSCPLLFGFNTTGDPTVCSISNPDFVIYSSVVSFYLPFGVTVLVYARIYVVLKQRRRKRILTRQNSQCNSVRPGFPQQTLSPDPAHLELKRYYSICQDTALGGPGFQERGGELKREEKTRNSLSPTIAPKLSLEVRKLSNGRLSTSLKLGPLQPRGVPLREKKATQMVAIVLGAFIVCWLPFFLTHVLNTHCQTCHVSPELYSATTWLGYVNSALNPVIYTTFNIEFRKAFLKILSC
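Cells plated overnight at 1500 cells/well, then exposed to library compounds with dopamine controls for 90 minutes at 37 degrees C. DiscoveRx reagent added for 30–60 minutes at room temperature; luminescence read, quantitative HTS format.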
D1 PAM = Potentiators of Human D1 Dopamine Receptor: qHTS; HEK293 TREx D1 cells, calcium flux, dopamine EC20 potentiation; D(1A) dopamine receptor (Homo sapiens), P21728; 0.036% of 360,000 active; potentiation, % at 10 µM; in the data active = potentiation above about 30%; note: 0% is about no effect
D1 antagonist = Antagonist of Human D 1 Dopamine Receptor: qHTS; D(1A) dopamine receptor (Homo sapiens), P21728; HEK293 TREx D1 cells, calcium flux, dopamine EC80; active compounds read low; activity change, negative = inhibition, % at 10 µM; 3.2% of 360,000 active; AID 504652, 2011; in the data active = activity change below about -30%; note: % is set by controls: 0 for no effect and ±100 for the full control effect
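Allosteric or orthosteric antagonism assessed as attenuation of the calcium response to EC80 dopamine, added 180 s after compound, in induced HEK293 Trex D1 cells loaded with no-wash calcium dye.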
D1 agonist = Allosteric Agonists of the Human D1 Dopamine Receptor: qHTS | HEK293 T-REx D1 cells, calcium flux, agonist mode | activation, % at 2 µM | 1% of 360,000 active; in the data active = activation above about 30%; note: 0% is about no effect
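Agonism was scored from calcium flux recorded over 180 s (1 read/s) after pintool compound addition, following a 10-cycle baseline. Cells were inducible force-coupled HEK293 TREx D1, plated overnight at 30 C and loaded with no-wash calcium dye.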
D3 ag = qHTS of D3 Dopamine Receptor Agonist: qHTS; D(3) dopamine receptor (Homo sapiens), P35462; D3R DiscoveRx beta-arrestin cells, luminescence, 90 min; max activation, %; 0.58% of 410,000 active; AID 652048, 2013; in the data active = max activation above about 30%; note: 0% is about no effect
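Cells at 1500/well, incubated overnight, then treated with pinned compounds (dopamine as control) for 90 min at 37 degrees C. DiscoveRx reagent added for 30 - 60 minutes at room temperature; luminescence read.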
The depositor's hits bear a star; ? = inconclusive; . = no result given.

SMILES | DRD3 antagonist | D1 PAM | D1 antagonist | D1 agonist | D3 ag
O=C(CCC(=O)N1CCOc2ccc(Cl)cc21)NCCCN1CCC(Cc2ccccc2)CC1 | -70.6* | -19.1 | -41.1* | 12.6 | -14.2
O=C(NC(=S)NCc1cccnc1)c1cc2ccccc2o1 | 15.2 | 2.4 | -3.0 | 6.4 | -7.2
CN(C)c1ccc(/C=N/NC(=O)c2ccc3c(c2)OCO3)cc1 | -21.2 | -3.2 | -30.1* | 1.8 | -1.1
O=c1c2cc(NC(=S)N3CCCC3)ccc2nc2n1CCCCC2 | -23.0 | 9.9 | 0.1 | 1.5 | -13.0
Cc1cc(C)cc(NC(=O)c2cc(S(=O)(=O)N3CCOCC3)cn2C)c1 | . | -3.5 | -8.3 | 4.3 | 12.5
CC(C)(C)c1ccc(-n2ncc3c2CCCC3NC(=O)CN2CCOC2=O)cc1 (stereo unspecified) | 9.9 | -6.8 | -42.0* | 7.5 | 8.5
C/C(=N\NC(=O)c1c(Cl)cnn1C)c1ccc(NC(=O)c2ccc(Br)o2)cc1 | 4.0 | -7.7 | -43.2* | 2.2 | -10.3
CCCN(C(=O)Cn1ncc2c([nH]c3ccccc32)c1=O)c1ccc(F)cc1 | . | 6.9 | 4.5 | -0.4 | 0.0
O=C(CSC1=Nc2ccccc2C2=NC(Cc3ccccc3)C(=O)N12)Nc1ccccc1C(F)(F)F (stereo unspecified) | . | 0.1 | -11.2 | 0.3 | -9.5
O=C(COc1cccc(Cl)c1)Nc1ccc(N2CCOCC2)cc1 | -8.9 | -10.2 | -37.4* | 1.4 | 7.1
O=[N+]([O-])c1ccc(N/N=C\c2cccn2-c2ccccc2)nc1 | ? | 4.8 | 0.1 | 37.4* | -22.2
c1cc2c3c(cccc3c1)NC1(CCC3(CC1)Nc1cccc4cccc(c14)N3)N2 | 34.4 | -0.6 | -40.2* | 13.6 | -2.2
O=C(c1ccc(F)cc1)N1CCCC(c2nc(-c3ccncc3)no2)C1 (stereo unspecified) | 16.0 | -1.6 | 14.2 | 11.5 | 7.2
Cc1ccc(SCc2cc(=O)[nH]c(SCC(=O)Nc3cc(Cl)ccc3Cl)n2)cc1 | -17.6 | 6.6 | -34.2* | -3.1 | 7.9
O=C1N=c2ccccc2=C1c1c(O)n(-c2cccc(F)c2)[nH]c1=O | ? | -4.1 | 4.5 | 0.3 | -10.7
COc1ccc(-n2c(/C=C/c3ccccc3F)nc3cc(OC)c(OC)cc3c2=O)cc1Cl | . | 0.1 | 4.0 | -3.2 | -15.6
Cc1ccc(NC(=S)NCc2ccc3c(c2)OCO3)cc1C | 9.8 | 6.4 | -0.3 | 8.8 | 1.4
O=C(CN1CCN(Cc2ccccc2)CC1)NC(=O)NC1CCCCC1 | -2.5 | 1.1 | 13.5 | 0.9 | -1.1
CC[C@H](C)[C@H](N)C(=O)O | . | . | . | . | -12.6
O=C(c1ccc(-n2cncn2)c([N+](=O)[O-])c1)N1CCN(S(=O)(=O)c2ccc(Br)cc2)CC1 | 2.3 | -2.0 | -0.9 | 1.2 | 1.1
COC(=O)c1ccc(CSc2nc(C)nc3c2c(=O)n(C)c(=O)n3C)o1 | -8.3 | -3.3 | -39.2* | 2.2 | 3.2
Cc1cc(C)cc(NS(=O)(=O)c2coc(C(N)=O)c2)c1 | 16.3 | -6.2 | -7.5 | 3.8 | 4.1
CCC1Sc2ccc(S(=O)(=O)Nc3ccc(OC)cc3)cc2NC1=O (stereo unspecified) | -6.0 | -4.8 | -36.3* | 30.4* | 0.7
CCCN1C(=O)C2(c3ccccc31)c1c(oc3cc(C)c(C)cc3c1=O)C(=O)N2CCCOC (stereo unspecified) | . | 4.2 | 3.9 | -2.3 | 6.0
O=C(Nc1ccc([N+](=O)[O-])cc1)C1CC1(c1ccccc1)c1ccccc1 (stereo unspecified) | -13.6 | -3.4 | -22.3 | 8.1 | -8.7
SMILES | DRD3 antagonist | D1 PAM | D1 antagonist | D1 agonist | D3 ag
CCC(C)NS(=O)(=O)c1ccc(OCC(=O)Nc2ccc3c(c2)OCCO3)cc1 (stereo unspecified) | -5.6 | -5.6 | -43.3* | 6.2 | -7.5
Cc1ccc(C(=O)NC(=S)Nc2ccc(-c3ccc(CO)o3)cc2)cc1 | 82.1 | -4.3 | -11.0 | 3.0 | 60.7*
COc1ccc(OCCN2CCC(C(=O)NC(c3ccc(Cl)cc3)c3ncccc3C)CC2)cc1 (stereo unspecified) | -72.7* | . | . | . | -18.6
COc1ccc(/C(O)=C/c2nc3ccc(C(=O)NCCc4cccc(C)c4)cc3[nH]c2=O)cc1OC | -2.2 | -2.0 | -3.4 | 71.1* | 2.4
O=C(O)c1cc(C(=O)O)cc(-c2ccc(/C=c3/sc4nc5ccccc5n4c3=O)o2)c1 | -0.7 | 1.5 | 11.2 | 3.9 | -0.3
O=c1c(N2CCN(c3cccc(Cl)c3)CC2)csc2ccccc12 | . | -4.8 | -13.7 | 5.4 | -17.7
Oc1ccc2c(c1)C1CCCC1(N1CCOCC1)O2 (stereo unspecified) | -3.6 | -3.5 | 0.2 | 2.4 | 2.0
O=C(Cn1c(=O)oc2ccccc21)Nc1ccc2c(c1)OCCO2 | 14.6 | -2.2 | -7.2 | 3.4 | 0.4
CCn1nc(C)c(CNC(=O)c2cc(COc3ccccc3SC)on2)c1C | -3.5 | -0.3 | -48.8* | 11.6 | -6.0
O=C(O)CC(c1cccc(C(F)(F)F)c1)N1CCS(=O)(=O)CC1 (stereo unspecified) | 0.0 | -4.0 | -35.4* | -1.1 | 1.5
C=CCOC(=O)C(C#N)c1nc2ccccc2nc1N1CCN(Cc2ccc3c(c2)OCO3)CC1 (stereo unspecified) | -6.9 | -13.9 | -32.4* | 12.0 | -9.9
COC(=O)c1nc(NC(C)=O)n[nH]1 | . | 2.3 | -0.2 | 0.4 | .
O=C(COC(=O)Cc1ccc(S(=O)(=O)N2CCOCC2)s1)NCc1ccccc1 | 2.3 | -4.3 | -48.3* | 4.2 | 3.7
Cc1nc(NCCc2ccc(S(N)(=O)=O)cc2)c2c3c(sc2n1)CCC3 | 40.9 | -0.3 | 1.4 | 0.5 | 35.2*
COC(=O)c1cn(NC(=O)/C=C/c2cccc(OC)c2OC)c(=O)c2ccccc12 | . | -7.3 | 0.8 | 0.9 | .
O=C(c1c(F)cccc1F)N1CCCC(c2nc(-c3ccc(F)cc3)no2)C1 (stereo unspecified) | -1.8 | 2.0 | -31.0* | 6.0 | 8.6
O=C(CN1CCCN(S(=O)(=O)c2ccc(Br)cc2)CC1)Nc1ccc2c(c1)OCO2 | . | -14.8 | -49.2* | -0.2 | .
Cc1cccc(OCC(=O)N2CCC(c3nc4ccccc4o3)CC2)c1C | . | 0.9 | -11.3 | -1.0 | 2.8
COC(=O)c1cn(NC(=O)/C=C/c2ccc(OC)c(OC)c2)c(=O)c2ccccc12 | 16.3 | -11.3 | -73.8* | 0.1 | 2.9
O=C(O/N=C(\c1ccccc1)c1ccncc1)c1ccccc1F | -9.1 | 0.1 | -14.0 | 2.0 | 9.8
COc1cccc(N2CC(NC(=O)CCCc3ccccc3)CC2=O)c1 (stereo unspecified) | . | -0.2 | . | -3.7 | -3.2
CCCN1CCN(CCCNC(=S)Nc2ccc3nc(N4CCN(CC)CC4)cc(C)c3c2)CC1 | ? | -0.9 | 7.6 | 2.2 | -18.1
O=C(COc1ccc(Cl)cc1)NCCc1csc(-c2ccc(C(F)(F)F)cc2)n1 | . | -3.4 | -35.9* | 10.4 | 8.5
CCc1c(C)sc(NC(=O)c2cccs2)c1C(=O)OC(C)C | -54.3* | -3.8 | -2.1 | 8.6 | 3.4
Cc1ccsc1/C=C/c1ccc2cccc(O)c2n1 | ? | -1.5 | 10.4 | 0.9 | -79.5
